Measured values reported in PubChem BioAssay AID720650 (Broad Institute, 2013).
A number with no mark means an inactive call. Active and inactive are the calls of the source. How the calls were made is not given here.

Experiment: Biochemical counterscreen for C difficile toxins, absence of UDPG, inhibitor dose response (AID 720650)
Conditions: series mostly up to 19.5 µM

Row | Compound | AC50
1 | C=CCNS(=O)(=O)c1nc(C)c(Cl)c(C)c1C#N | inactive
2 | COc1ccc(Cl)cc1NC(=O)CN(C)C(=O)c1cc2c(s1)CCCC2 | inactive
3 | C/C(=N\NC(=O)CSc1nc2ccccc2c(=O)n1-c1ccccc1C)c1cccs1 | inactive
4 | CC1(C)Cc2c(sc3ncn4c(=S)[nH]nc4c23)CO1 | 13.9 µM (active)
5 | COc1ccc(/C=C\c2onc(C)c2S(=O)(=O)N2CCC(C(=O)NCc3ccco3)CC2)cc1 | inactive
6 | CN(C)CCNc1ccc(CO)c2sc3ccc(O)cc3c(=O)c12 | 6.06 µM (active)
7 | CC(=O)Nc1ccc(N(C(=O)c2ccco2)C(C(=O)NC2CCCC2)c2cccs2)cc1 (stereo not drawn) | inactive
8 | O=C(O)c1cc(NS(=O)(=O)c2ccc(NC3CCCCC3)c([N+](=O)[O-])c2)cc(C(=O)O)c1 | inactive
9 | COc1cc(/C=N/NC(=O)C2(O)c3ccccc3-c3ccccc32)ccc1O | inactive
10 | Cc1ccc(Cc2c(-c3ccc(C)cc3)nc3ccc(Cl)cn23)cc1 | inactive
11 | O=C(Nc1ccc(O)cc1)C1CCCN1S(=O)(=O)c1ccc(F)cc1 (stereo not drawn) | 10.9 µM (active)
12 | O=C(C[n+]1ccccc1)N/N=C/c1ccc(O)cc1 | 20.2 µM (active)
13 | O=C(N/N=C/c1ccc(O)cc1)NC12CC3CC(CC(C3)C1)C2 | 11.2 µM (active)
14 | NC1=NC[C@H](Cc2ccc(O)cc2)N1CCc1cc(C(F)(F)F)cc(C(F)(F)F)c1 | inactive
15 | O=C(NNc1nc2c(F)cccc2s1)C1COc2ccccc2O1 (stereo not drawn) | 0.34 µM (active)
16 | C/C(=N\NC(N)=S)c1ccc2c(c1)OCCO2 | inactive
17 | NS(=O)(=O)c1cccc(NC(=O)c2ccc(NS(=O)(=O)c3cccc([N+](=O)[O-])c3)cc2)c1 | inactive
18 | Cc1ccc(-n2c(SCC(=O)O)nc3c(sc(=S)n3-c3ccc(C)c(C)c3)c2=O)cc1 | 13.7 µM (active)
19 | Cc1nc2ccccc2nc1OCC(=O)Nc1ccc(F)cc1 | inactive

Row | Compound | AC50
20 | COc1ccc(C2=NS(=O)(=O)N(C)C(C(=O)NC(C)c3ccccc3)=C2)cc1 (stereo not drawn) | inactive
21 | Oc1ccc(CCc2ccccn2)cc1 | 11.6 µM (active)
22 | COc1cc(NC(=O)CCc2nnc3ccc(N4CCC(C)CC4)nn23)cc(OC)c1 | inactive
23 | CN(C)c1ccc(C(=S)N2CCN(C(=S)Nc3ccc(Cl)cc3)CC2)cc1 | inactive
24 | COCCN(C(=O)C(C)C)c1nnc(-c2ccc(C(C)(C)C)cc2)s1 | inactive
25 | Cn1c(=O)[nH]c(=O)c2c1[nH]c(=S)n2Cc1ccc(Cl)cc1 | > 39 µM
26 | CCNC(=O)[C@H]1[C@H](CO)[C@H]2Cn3c(ccc(-c4ccccc4)c3=O)[C@H]2N1CC | inactive
27 | CCOC(=O)Cn1c(C(F)(F)F)nc2nc(Cl)c(Cl)nc21 | inactive
28 | CC(=O)Nc1ccc(S(=O)(=O)N2CCCC(C(=O)O)C2)cc1 (stereo not drawn) | inactive
29 | CCc1ccc(Nc2n[n+](-c3ccccc3)c(-c3ccc(OC)c(Br)c3)s2)cc1 | inactive
30 | S=C(NCCc1ccccc1)Nc1ncccn1 | inactive
31 | O=C(C[C@H]1C[C@@H]2c3cc(NC(=O)c4ccc5c(c4)OCO5)ccc3O[C@@H]2[C@@H](CO)O1)NCc1cccc(F)c1 | inactive
32 | Cc1ccc2ccc[n+](Cc3ccccc3)c2c1 | inactive
33 | COc1cc(/C=N/NC(=O)CSc2ccccn2)ccc1O | inactive
34 | CSc1nc2c(c(=O)[nH]c(=O)n2C)n1Cc1ccccc1 | inactive
35 | COc1ccc2nc(NNC(=O)C3COc4ccccc4O3)sc2c1 (stereo not drawn) | < 0.16 µM (active)
36 | COCC(=O)N1CC[C@@H]2[C@H]1c1cc(-c3ccc(F)cc3)ccc1N(C)[C@H]2CO | 7.2 µM (active)
37 | c1ccc(OCCSc2nnc3sc4ccccc4n23)cc1 | 20.6 µM (active)
38 | O=C(CSc1nnc(-c2ccncc2)o1)N1CCCCCC1 | inactive
